High-throughput results as filed in PubChem BioAssay.
Casp6 inh: blocks human caspase-6 cleavage activity; purified caspase-6, Z-VEID-R110 cleavage fluorescence; hit rate 0.53% among 350,000; P55212; inhibition, % at 12.5 µM;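 active = mean inhibition across replicates at least about 35%, with every replicate also reaching that limit, limit read from the data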;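 also: 0% = median of neutral control wells and 100% = no fluorescence left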
Target sequence (P55212 24-179 limits assumed): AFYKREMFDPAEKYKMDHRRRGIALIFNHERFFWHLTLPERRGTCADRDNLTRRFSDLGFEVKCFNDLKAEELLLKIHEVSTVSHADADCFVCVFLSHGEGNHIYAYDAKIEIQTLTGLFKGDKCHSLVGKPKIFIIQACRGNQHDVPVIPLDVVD
Target sequence (P55212 194-293 limits assumed): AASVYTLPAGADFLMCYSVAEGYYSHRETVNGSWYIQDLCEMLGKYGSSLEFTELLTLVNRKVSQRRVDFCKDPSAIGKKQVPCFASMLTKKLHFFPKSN
MBD2 DNA inh: blocks human MBD2 binding to methylated DNA | Q9UBB5 | TR-FRET, MBD2 binding to methylated oligonucleotide | inhibition, % at 4.4 µM | hit rate 0.31% among 370,000 | AID 686964; in the data active = inhibition above about 13%
UHRF1 MBD2 ctr: UHRF1 methyl-DNA binding inhibition. Q96T88. UHRF1 binding to methylated oligo, TR-FRET. inhibition, % at 4.4 µM. hit rate 0.75% among 370,000. AID 687016; in the data active = inhibition above about 21%;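 also: UHRF1 SRA domain binding a hemimethylated CpG hairpin DNA probe; 0% = median of test compound wells and 100% = reference inhibitor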
LEDGF integ inh: blocks HIV-1 LEDGF/p75-dependent DNA integration; TR-FRET IN-LEDGF/p75 DNA integration, Eu/Cy5; inhibition, % at 3.7 µM; hit rate 0.64% among 370,000;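 active = inhibition above the screen-wide mean plus 3 SD, cut at about 13% in these data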;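 also: signal is the Cy5 over europium emission ratio at 671 and 618 nm; 0% = plate median of compound wells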
The depositor's hits bear a star; . = no result given. Sampled rows, rich in hits. Any-hit rate of the full collection: about 1.4%.

SMILES	Casp6 inh	MBD2 DNA inh	UHRF1 MBD2 ctr	LEDGF integ inh
COc1ccc2c3c([nH]c2c1)[C@H](CO)N(C(=O)NC(C)C)CC31CCN(C(=O)c2cnccn2)CC1	0.3	.	.	.
O=C(CSc1nc2ccccc2s1)N1CCCCC1	-1.5	-5.0	41.6*	1.6
C/C=C/c1ccc([C@H]2[C@@H](CNC(=O)c3ccncc3)N(C(=O)CC)[C@H]2CO)cc1	-1.0	.	.	.
Cc1noc(C)c1NC(=O)Nc1ccc2c(c1)C(=O)N([C@@H](C)CO)C[C@H](C)[C@H](CN(C)C(=O)NC(C)C)OCCCC[C@H](C)O2	-1.4	.	.	.
COc1ccc(S(=O)(=O)N(C)C[C@@H]2Oc3ccc(NC(=O)Nc4c(C)noc4C)cc3CC(=O)N([C@H](C)CO)C[C@H]2C)cc1	0.4	.	.	.
O=C(O)CSc1cc(NS(=O)(=O)c2ccc(Cl)cc2)c2ccccc2c1O	95.8*	-15.2	-4.8	12.8
O=C(C[C@H]1CC[C@H]2[C@@H](COC[C@H](O)CN2Cc2cc(F)ccc2F)O1)NCc1ccc(F)cc1	-0.2	.	.	.
COc1ccc([Si](C)(C)[C@H]2[C@H](CCn3cc([C@H](O)c4ccccc4)nn3)O[C@@]3(C(=O)N(Cc4cccc(N5CCOC5=O)c4)c4ccccc43)[C@@H]2C)cc1	-0.5	.	.	.
CCC(=O)N(C1=C(NC(C)C)C(=O)c2ccccc2C1=O)C(C)C	43.7*	-5.1	7.7	-1.8
CC(=O)N=c1c(C#N)cc2c(=O)n3cccc(C)c3nc2n1Cc1ccco1	6.7	-4.5	2.9	-0.7
COc1ccc(NC(=O)O[C@H](c2ccc(OCCO)cc2)[C@@H](C)CCO)cc1	-0.3	.	.	.
COc1ccc(NC(=O)N(C)C[C@@H]2Oc3ccc(NS(C)(=O)=O)cc3C(=O)N([C@H](C)CO)C[C@@H]2C)cc1	0.2	.	.	.
Cc1ccc(S(=O)(=O)NC2=NCN(CCOC(=O)c3ccc([N+](=O)[O-])cc3)CN2)cc1	.	2.5	60.2*	3.3
COc1ccc(NC(=O)Nc2cccc3c2O[C@H](CN(C)C(=O)Nc2c(C)noc2C)[C@@H](C)CN([C@@H](C)CO)C3=O)cc1	-1.7	.	.	.
COC(=O)N/N=C1/C/C(=N\NC(=O)OC)c2ccccc21	91.2*	-10.3	-8.2	32.5*
CCCc1nc2ccc(C)cn2c1Cc1ccccc1C(F)(F)F	-1.7	10.1	24.3*	0.2
Cc1ccc(Cc2c(-c3ccco3)nc3ccc(C)cn23)cc1	15.3	4.5	24.3*	5.1
O=C1O[C@@H](c2ccc(O)cc2)Cc2cccc(O)c21	0.6	-0.5	0.0	-2.7
C[C@@H]1CN([C@@H](C)CO)S(=O)(=O)c2ccc(C3=CCCC3)cc2O[C@@H]1CN(C)C(=O)c1cccnc1	0.1	.	.	.
COC(=O)C[C@@H]1CC[C@H]2[C@@H](COC[C@H](O)CN2S(=O)(=O)c2ccc(F)cc2)O1	-1.0	.	.	.
CN(Cc1ccco1)S(=O)(=O)c1cc(F)ccc1CN1C(=O)c2cccnc2C1=O	-1.9	9.4	24.3*	-0.9
COC1=C(Nc2ccc(OC)cc2)C(=O)C(OC)=C(Nc2ccc(OC)cc2)C1=O	2.7	1.6	-3.4	-4.5
O=C(COC(=O)c1ccc([N+](=O)[O-])s1)c1ccc[nH]1	99.2*	2.5	-3.3	3.5
Cc1ccc(S(=O)(=O)/C(C#N)=C/c2c(N3CCC(C(N)=O)CC3)nc3c(C)cccn3c2=O)cc1	.	9.0	22.1*	-3.4
Cc1ccc(S(=O)(=O)N(CC(=O)Nc2ccccc2C(=O)O)c2cccc(Cl)c2C)cc1	46.8*	-0.7	3.5	0.7
SMILES	Casp6 inh	MBD2 DNA inh	UHRF1 MBD2 ctr	LEDGF integ inh
COC(=O)c1cnc(N)s1	0.0	5.1	23.4*	2.5
O=C(O)CCC(=O)Nc1sc2c(c1C(=O)Nc1ccccc1)CCCCC2	47.0*	1.0	5.7	0.7
Cc1ccc(S(=O)(=O)N(C)C[C@@H]2Oc3ncc(C#CCC(C)C)cc3C(=O)N([C@H](C)CO)C[C@H]2C)cc1	5.8	8.5	22.8*	-4.8
CCCN1CN=C(NS(=O)(=O)c2ccc(C)cc2)NC1	-4.8	2.3	0.6	1.3
COc1cc(/C=C2\C(=N)N3N=C(S(C)(=O)=O)SC3=NC2=O)cc(OC)c1OCCOc1ccccc1C	41.6*	2.5	1.4	0.2
CC(CN1CCCCC1)C(=O)NN (configuration not stated)	-29.1	4.0	21.2*	2.5
COc1ccccc1NC(=O)N[C@H]1CC[C@@H](CCNS(=O)(=O)c2ccccc2)O[C@H]1CO	-14.3	.	.	.
C[C@H]1CCCCO[C@@H](CN(C)C(=O)Cc2ccccc2)[C@@H](C)CN([C@@H](C)CO)C(=O)c2cc(NS(=O)(=O)c3cccs3)ccc2O1	0.9	.	.	.
N=C1/C(=C\c2ccc(Br)o2)C(=O)N=C2SC(CC(=O)N3CCOCC3)=NN12	61.5*	0.2	17.5	22.2*
O=C(Nc1ccc2c(c1)oc1ccccc12)C1CC1	.	0.9	-2.2	-1.9
O=C(Nc1ccc2c(c1)[C@H]1C[C@@H](CC(=O)N3CCCCC3)O[C@H](CO)[C@H]1O2)NC1CCCC1	-1.3	.	.	.
O=C(NC1CCN(S(=O)(=O)c2ccc(Cl)cc2)CC1)c1cccnc1	0.4	9.5	31.4*	-0.5
Cc1ccc(CCNC(=O)C2CCN(S(=O)(=O)c3ccc4nc5c(c(C(=O)O)c4c3)CCCC5)CC2)cc1	62.1*	-2.9	1.3	0.1
COc1ccc(C(C)(O)c2nc(-c3ccc4ccccc4c3)cs2)cc1 (configuration not stated)	-3.2	-7.1	34.5*	4.5
CN(CC(=O)Nc1ccc(N2CCOCC2)cc1)C(=O)CCc1ccccc1Cl	-4.9	3.3	7.8	0.2
O=C1CC(Nc2ccc(N3CCOCC3)cc2)C(=O)N1Cc1ccccc1 (configuration not stated)	.	-2.8	-0.4	21.7*
CCN(CC)C(=S)SC1=CCS(=O)(=O)C1	6.2	7.3	25.9*	5.5
C=CCNC(=O)COc1ccccc1C#N	52.3*	-4.1	2.0	-4.8
C[C@H](CO)N1C[C@H](C)[C@@H](CN(C)S(=O)(=O)c2cn(C)cn2)Oc2ncc(/C=C/c3ccccc3)cc2C1=O	3.8	.	.	.
Cc1ccc(S(=O)(=O)Nc2ccc3c(c2)C(=O)N([C@H](C)CO)C[C@@H](C)[C@@H](CN(C)S(=O)(=O)c2cccs2)OCCCC[C@H](C)O3)cc1	1.9	.	.	.
CC=Cc1ccc2n(c1=O)C[C@H]1[C@H](CO)[C@@H](C(=O)N3CCc4ccccc4C3)[C@@H]2N1CCC (mixture of isomers)	1.2	.	.	.
O=C(CCC1CCCC1)NCc1cccs1	.	-5.8	-2.2	-2.2
COc1ccc(CN(C)C[C@H]2Oc3ccc(NC(=O)Nc4ccc(F)cc4)cc3C(=O)N([C@H](C)CO)C[C@@H]2C)cc1	-2.0	.	.	.
O=C(Nc1ccnn1C1CCN(C(=O)c2ccccc2C(F)(F)F)CC1)C1CC1	2.3	0.3	3.9	14.3*
CC1CCN(S(=O)(=O)c2ccc3c(c2)C(Cl)(Cl)C(=O)N3)CC1	69.1*	-4.4	-3.5	-3.7
SMILES	Casp6 inh	MBD2 DNA inh	UHRF1 MBD2 ctr	LEDGF integ inh
COCCNC(=O)C[C@H]1C[C@H]2c3cc(NC(=O)c4cccnc4)ccc3O[C@H]2[C@H](CO)O1	0.6	.	.	.
CC(=O)N1c2ccc(S(=O)(=O)N3CCCC3C(=O)NCc3ccccc3Cl)cc2CC1C (configuration not stated)	0.6	2.5	48.9*	-6.1
CC1=C(C(=O)O)N2C(=O)[C@@H](NC(=O)[C@H](N)c3ccc(O)cc3)[C@H]2SC1	.	4.5	3.2	-2.6
c1cc(-c2ccc(CN3CCOCC3)cc2)n2ccnc2c1	-6.9	2.1	-0.9	2.3
O=C(Nc1ccc2c(c1)[C@@H]1C[C@H](CC(=O)N3CCc4ccccc4C3)O[C@H](CO)[C@@H]1O2)c1cccnc1	-2.5	.	.	.
COc1cccc(Oc2ccc(OC)cc2C(=O)O)c1	5.6	6.2	26.0*	0.8
